Data from PubChem BioAssay AID906 (National Center for Advancing Translational Sciences (NCATS), 2007).
The list shows a part of the results. Inconclusive results are not listed. Unmarked numbers belong to inactive results. Active and inactive are the calls of the source. Calls come from the whole dose curve; as a rule, active = well fitted inhibition curve with a large enough effect; inconclusive = small, poorly fitted or top-dose-only effect, or another doubt; inactive = no such curve, though single readings can be large or run the other way.

Test: Cell Viability - CRE-beta lactamase CHO cell - 40 hr assay
Details: CRE-bla CHO viability, ATP luminescence; max response: hits give low values
Excerpt: NIH Chemical Genomics Center [NCGC] NIH Molecular Libraries Screening Centers Network [MLSCN] National Institutes of Environmental Health Sciences [NIEHS] National Toxicology Program [NTP] MLSCN Grant: 1X01MH079867-01 Assay Provider: Marshall W. Nirenberg, U.S. National Heart, Lung and Blood Institute NCGC Assay Overview: We have developed a 1536-well cell-based assay for quantitative high throughput screening (qHTS) against a number of cell lines to determine in vitro cytotoxicity of small molecules. This particular assay uses CRE-bla CHO cell line from Invitrogen.
NCGC Assay Protocol Summary: The CellTiter-Glo luminescent cell viability assay (Promega) is a homogeneous method to measure the number of viable cells in culture. The end point readout of this assay is based on quantitation of intracellular ATP, an indicator of metabolic activity, using the luciferase reaction. Luciferase catalyzes the oxidation of beetle Luciferin to oxyluciferin and light in the presence of ATP. The luminescent signal is proportional to amount of ATP present. Using the CellTiter-Glo luminescent cell viability assay, the amount of cellular ATP was measured in the CRE-bla CHO cell line with complete culture medium following compound treatment for 40 hours. The assay was performed in opaque white Kalypsys 1536-well plates. In the screen, tamoxifen was used as positive control. The selected compounds were measured for their ability to cause acute toxicity in the cell line, as reflected by a decrease in intracellular ATP levels, in a concentration-dependent manner. Data were normalized to the controls for basal activity (DMSO only) and 100% inhibition (100 uM tamoxifen). AC50 values were determined from concentration-response data modeled with the standard Hill equation. NCGC Assay Protocol Summary 1. Reagent; 5 uL; 2000 CHO cells/well 2. Time; overnight; 37 °C incubation 3. Compounds; 23 nL; 5.9 nM to 46 uM 4. Controls; 23 nL; Tamoxifen 4.5 nM to 92 uM 5. Time; 40 hr; 37 °C incubation 6. Reagent; 5 uL; CellTiter Glo reagent 7. Time; 20 min; Room Temperature 8. Detection; Luminescence; Viewlux plate reader Keywords: cell viability, cytotoxicity, CHO cell line, luminescence, MLSMR, MLSCN, NIH Roadmap, qHTS, NCGC

Row | Compound | Potency | max response
1 | Cc1nn(-c2ccccc2)c2sc(C(=O)N(Cc3ccco3)C(C)C(=O)NC(C)(C)C)cc12 (stereo not given) | 12.6 µM (active) | –
2 | COc1ccc(CCNC(=O)CSc2nc(C)nc3c2oc2ccccc23)cc1OC | – | -16.6%
3 | Cc1nc(SCC(=O)Nc2cc(C)on2)c2c3c(sc2n1)CCCC3 | – | -15.8%
4 | CCc1nc(Nc2ccc3nccnc3c2)c2oc3ccccc3c2n1 | – | -16.6%
5 | CC1CCc2sc3nc(N4CCN(CCO)CC4)n4ncnc4c3c2C1 (stereo not given) | – | -25.1%
